Screening results as filed in PubChem BioAssay.
Giardia kill: kills Giardia lamblia; Giardia lamblia trophozoite viability; activity change, % at 7.66 µM, hits read low; 340,000 compounds, 0.15% hits; in the data active means activity change below about -80%; inconclusive means between about -30% and that limit;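 further: parasites exposed to compound for two days anaerobically before the ATP read; on the % scale 0 is the no-effect control and ±100 the full control effect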
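Trophozoite viability was measured as ATP-dependent luminescence, read 15-30 min after reagent addition. Before that, parasites at 100 cells/well were exposed to compounds for 48 h, anaerobically, at 37 deg C.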
KB-V1 MDR tox: kills drug-selected multidrug resistant KB-V1 cells; KB-V1 MDR cells viability, CellTiter-Glo, 72 h; Potency, µM (series often up to 46.1 µM), hits mostly cytotoxic; 400,000 compounds, 3.4% hits; AID 1347076; further: potency means the concentration at half of the fitted maximal effect; on the % scale 0 is the no-effect control and ±100 the full control effect; nearly all actives have a fitted effect of over 60% in size
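KB-V1 MDR subline cells in DMEM (phenol-red free, 10% FBS) exposed to compounds in qHTS concentration series for 72 h at 37 degrees C. Viability read by CellTiter-Glo luminescence; concentration-effect curves fitted after normalization and correction.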
MCF10A rereplic: induces DNA re-replication in MCF 10a normal breast cells. MCF 10A DNA re-replication, Hoechst nuclear intensity, 48 h. Potency, µM (top dose mostly 46.1 µM), inactives show at the top dose activity, positive = re-replication, most hits filed as activators. 350,000 compounds, 2.9% hits. AID 624296; further: potency means the concentration at half of the fitted maximal effect; % of control where 0% means no effect; nearly all actives have a fitted effect of over 50% in size
KB-3-1 tox: KB-3-1 parental cell cytotoxicity | KB-3-1 viability, CellTiter-Glo ATP luminescence, 72 h | Potency, µM (titrated, usually from 46.1 µM), hits mostly cytotoxic | 400,000 compounds, 1.4% hits; further: potency means the concentration at half of the fitted maximal effect; on the % scale 0 is the no-effect control and ±100 the full control effect; nearly all actives have a fitted effect of over 60% in size
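Parental KB-3-1 adenocarcinoma cells in phenol-red-free DMEM with 10% FBS were pin-treated with compounds at several concentrations, incubated 72 h at 37 °C, and viability read by CellTiter-Glo luminescence; concentration-effect curves were fitted after normalization.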
SW480 rerep: DNA re-replication induction in SW480 cells | SW480 DNA re-replication, Hoechst DNA content imaging, 48 h | Potency, µM (highest dose often 46.1 µM), for inactives: at the highest dose re-replication activation, most hits filed as activators | 340,000 compounds, 1.8% hits | AID 624297; further: potency means the concentration at half of the fitted maximal effect; % of control where 0% means no effect; nearly all actives have a fitted effect of over 55% in size
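Hoechst fluorescence of nuclei (405 nm excitation, 500-530 nm emission) measured by plate-scanning imager after 48 hr compound exposure at 37 C; re-replication scored as increased number of nuclei with elevated intensity.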
S-ASM inh: blocks human secretory acid sphingomyelinase; P17405; placental ASM, HMU-PC fluorogenic substrate, 60 min; Potency, µM (highest dose often 57.5 µM), without a hit: top-dose activity change, negative = inhibition, actives largely listed as inhibitors; 340,000 compounds, 0.006% hits; further: potency means the concentration at half of the fitted maximal effect
Target sequence (P17405 47-631 limits assumed): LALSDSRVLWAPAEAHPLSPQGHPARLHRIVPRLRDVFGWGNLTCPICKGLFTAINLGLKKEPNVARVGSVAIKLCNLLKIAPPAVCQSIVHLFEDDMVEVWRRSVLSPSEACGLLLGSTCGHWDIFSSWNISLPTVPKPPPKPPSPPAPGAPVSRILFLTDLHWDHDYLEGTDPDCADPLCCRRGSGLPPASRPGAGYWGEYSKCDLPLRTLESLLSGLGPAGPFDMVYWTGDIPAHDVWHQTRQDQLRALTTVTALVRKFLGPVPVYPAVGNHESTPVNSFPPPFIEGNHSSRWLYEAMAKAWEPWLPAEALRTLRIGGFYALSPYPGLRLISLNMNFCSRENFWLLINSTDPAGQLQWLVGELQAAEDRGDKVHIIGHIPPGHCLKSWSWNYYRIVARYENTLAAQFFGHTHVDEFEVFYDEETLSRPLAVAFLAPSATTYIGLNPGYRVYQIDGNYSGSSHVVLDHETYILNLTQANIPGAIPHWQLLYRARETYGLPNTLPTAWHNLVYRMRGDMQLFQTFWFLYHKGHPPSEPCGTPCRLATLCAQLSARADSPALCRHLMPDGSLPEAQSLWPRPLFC
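qHTS format. ASM enzyme prepared from human placenta hydrolyses the fluorogenic substrate HMU-PC0 (9 uM final) over 60 min at 37 °C after a 10 min compound preincubation.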
* hit, by the source's call; i = inactive; ? = inconclusive; / = no result given; ! = not confirmed by another sample; [ ] = remark or other dose. An excerpt weighted towards active compounds, which were near 6.9% of everything screened. Unless noted, the call rests on the fitted dose curve; in most records, active means well fitted curve in the direction sought with a large enough effect; inconclusive means small, poorly fitted or top-dose-only effect, or another doubt; inactive means no such curve, though single readings can be large; an effect the other way counts as inactive or inconclusive.

SMILES	Giardia kill	KB-V1 MDR tox	MCF10A rereplic	KB-3-1 tox	SW480 rerep	S-ASM inh
Cc1ccc2oc(-c3cccc(NC(=S)NC(=O)/C=C/c4ccco4)c3)nc2c1	-3	?	9.2µM*	?	?	-1%
Cn1c(=O)c2c(nc(SCC(=O)NCc3ccc4c(c3)OCO4)n2Cc2ccc(Cl)cc2)n(C)c1=O	8	4.1µM*	16%	i	14%	-3%
Cc1cc(C(=O)N2CCN(Cc3ccc4c(c3)OCO4)CC2)cs1	1	15µM*	?	i	-6%	5%
COc1ccc(CCNc2oc(Cc3cccc4ccccc34)nc2C#N)cc1OC	7	18µM*	6%	?	1%	-8%
Cc1ccc(NC(=O)Cn2c(=O)n(CC(=O)NCCc3ccccc3)c(=O)c3ccccc32)cc1	/	?	/	i	/	/
Cc1nc2c3cc(F)ccc3n(CCN3CCCCC3)c2s1	?	i	23µM*	?	?	-1%
Cc1cc(Cl)c(S(=O)(=O)N2CCCCCC2)cc1OCC(=O)NC1CCCCC1	-15	i	0%	i	-6%	4%
COC(=O)c1ccc(NC(=O)CN2CCN(CC#N)CC2)cc1	-14	i	1%	i	0%	1%
CCCCCCCCCCS(=O)(=O)N/N=C/c1ccc(O)cc1	-4	i	1%	i	-3%	?
C=C(NNC(C)=O)c1ccc(O)cc1	/	i	/	?	/	/
O=C(Nc1ccc(C(=O)OC[C@@H]2CCCN3CCCC[C@H]23)cc1)c1cccc(Br)c1	-24	i	23µM*	i	-5%	-5%
Cn1cc(C(=O)N/N=C/C=C/c2ccccc2)ccc1=O	-2	i	-4%	i	0%	-2%
Cc1cccc(NC(=S)N/N=C/c2c[nH]c3ccccc23)c1	-13	?	1.8µM*	12µM*	12µM*	-23%
COc1ccc(CN(C)C(=O)/C=C/c2ccc(S(=O)(=O)N3CCCCCC3)cc2)cc1	-10	3.3µM*	?	?	17%	-3%
C=CC(=O)Nc1cccc(N(C)c2ccnc(Nc3ccc(N4CCN(C)CC4)cc3)n2)c1	?	i	15µM*	?	?	-2%
CCOc1cc2sc(N3CCC(C(=O)Nc4ccc(CC)cc4)CC3)nc2cc1Br	/	i	/	i	/	/
CCOCCCNC(=S)NNC(=O)CCn1nc(C)c(Br)c1C	-5	15µM*	0%	i	?	3%
CCN(CC)CCNC(=O)c1ccc(CSc2nc3ccncc3n2Cc2cccc(F)c2)cc1	/	i	/	i	/	/
O=C1C=C(O)CC(c2ccc(Cl)c(Cl)c2)C1 (centres undefined)	0	i	5µM*	i	-1%[9.22 µM]	2%
COc1ccc(-c2oc(=O)c3cc(OC)c(OC)cc3c2-c2ccc3c(c2)OCO3)cc1	-17	i	26%	i	?	8%
COc1ccc(CCNc2oc(COc3ccc(Br)cc3)nc2C#N)cc1OC	?	?	?	?	3%	-12%
COc1ccc(NC(=O)Cn2nnc(C(=O)NCc3cccs3)c2N)cc1	7	i	-1%	i	5%	-1%
CCn1nc(NC(=O)CC(C)C)c2cc3cccc(C)c3nc21	-4	i	9.2µM*	i	21µM*	i
COc1ccc2c(CNCc3cccs3)c(C(=O)O)n(Cc3ccc(F)cc3Cl)c2c1	/	?	/	i	/	/
CCC(C)NC(=O)CSC1=Nc2ccccc2C2=NC(c3ccccc3)C(=O)N12 (centres undefined)	12	16µM*	0%	i	-11%	48%
CCc1ccccc1NC(=O)Cn1nnc(C(=O)NCc2cccs2)c1N	-6	i	?	9.2µM*!	3.3µM*	1%
